This is a sample that favours compounds with a hit; in the whole collection about 3.9% have one here.
BH1578 lux ind – inducers of Vibrio cholerae quorum light production without autoinducers, primary screen, BH1578 luxS cqsA deficient, single point; V. cholerae BH1578 lux reporter, luminescence, 6 h; activation, % at 18.7 µM; actives 0.16% (n = 350,000); AID 588436, 2011; in the data active = activation mostly above about 9.7%, no sharp cut-off; inconclusive = no clear call, values can overlap the other calls; inactive = mostly below about 3.7%
MazF activator – activators of E. coli MazEF toxin-antitoxin RNase, primary screen, biochemical, fluorescence, uHTS. Endoribonuclease toxin MazF (Escherichia coli (strain K12)), P0AE70. FAM/BHQ RNA-DNA oligo cleavage fluorescence, 5 h. activation, % at 20 µM. actives 0.32% (n = 350,000); in the data active = activation above about 50%
Target sequence (P0AE70 whole entry, looked up): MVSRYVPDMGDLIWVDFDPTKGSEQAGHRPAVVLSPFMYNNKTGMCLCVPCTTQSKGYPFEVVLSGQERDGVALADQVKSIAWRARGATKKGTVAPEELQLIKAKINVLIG
BoNT-A LC inh2 – BoNT/A light chain protease inhibitors, primary screen, biochemical, flow cytometry, MLPCN library | actives 0.17% (n = 360,000) | Botulinum neurotoxin type A light chain protease (Clostridium botulinum A str. ATCC 3502) | multiplex microsphere protease substrate cleavage | inhibition, % at 10 µM
Anthrax LF prot – Bacillus anthracis LF protease inhibitors, primary screen, biochemical, multiplex microsphere, MLPCN library | Lethal factor (Bacillus anthracis), P15917 | multiplex microsphere protease cleavage assay | inhibition, % at 10 µM | actives 0.12% (n = 360,000) | AID 588501, 2011
BoNT F protease – BoNT/F light chain protease inhibitors, primary screen, biochemical, flow cytometry, MLPCN library; Botulinum neurotoxin type F light chain protease (Clostridium botulinum); Multiplex microsphere protease cleavage assay; inhibition, % at 10 µM; actives 0.22% (n = 360,000); AID 588497, 2011; in the data active = inhibition above about 35%, passing the limit was not always enough; inconclusive = no clear call, values can overlap the other calls
Bead autofluor – counter-screen for toxin protease inhibitors: compound fluorescence. compound autofluorescence counterscreen, microsphere flow cytometry; stronger effect = higher value. fluorescence intensity (concentration not given with the values). actives 3.1% (n = 360,000); in the data active = fluorescence intensity above about 16000; inconclusive = no clear call, values can overlap the other calls
Hits are given with their value; n = inactive; u = inconclusive; x = not tested or not shown. Rule as the data show it, unless noted: active = inhibition above about 30%; inconclusive = no clear call, values can overlap the other calls; inactive = below that.

SMILES	BH1578 lux ind	MazF activator	BoNT-A LC inh2	Anthrax LF prot	BoNT F protease	Bead autofluor
Cc1cc(C)cc(CC2CC(=O)N(c3cc(C)on3)C2=O)c1 (stereo not given)	n	n	n	n	n	19958
CC(C)N1CCN(c2ccc(S(=O)(=O)N3CCOCC3)cn2)CC1	n	n	n	n	n	n
CCOC(=O)C1CCN(Cc2ccc(F)c(Br)c2)CC1	n	n	u	n	n	20738
Cc1ccc(C2(CC(=O)O)CCOC(C)(C)C2)cc1 (stereo not given)	n	n	u	n	n	19797
C/C(Cl)=C\Cn1c(NCCc2ccccc2)nc2c1c(=O)n(C)c(=O)n2C	n	n	u	n	36	n
CC(=O)Nc1ccc(NC(=O)c2cc(C)nn2-c2ccccc2)cc1	n	n	u	n	n	22454
O=C(Nc1ccc(Oc2cccnc2)cc1)c1ccc([N+](=O)[O-])cc1	n	n	n	n	n	n
Cc1ccc(NC(=O)CC(NCC2CCCO2)C(=O)O)cc1C (stereo not given)	n	n	n	n	n	n
Cc1nc2ccccc2c(=O)n1NC(=O)C1CCCCC1	n	n	n	n	n	n
CC1(c2nnc(-c3cccc(Cl)c3)o2)CC(c2cccnc2)=NO1 (stereo not given)	n	n	n	n	n	n
COC(=O)c1sccc1NC(=O)c1cccnc1	n	n	n	n	n	n
COc1ccc(NC(=O)c2csc3c2CCCC3)cc1	n	n	n	n	n	23873
O=C(c1ccc(=O)oc1)N1CCN(C(c2ccccc2)c2ccccc2)CC1	n	n	u	n	n	23517
COc1ccc2[nH]c(=O)c(CN(CCc3ccccc3)C(C)=O)cc2c1	n	n	n	n	n	22156
O=C(NNC(=O)c1cccs1)c1ccco1	n	n	n	n	n	n
COc1ccc(C(c2nnnn2-c2c(C)cccc2C)N2CCN(C/C=C/c3ccccc3)CC2)cc1 (stereo not given)	x	x	n	n	n	n
CCn1ncc(Br)c1C(=O)NC1CCCCCCC1	n	n	n	n	n	n
COc1ccc(-n2c(C)nn(C)c2=O)cc1	n	n	n	n	n	n
COc1cc(NC(=O)CCl)ccc(=O)c1	n	n	n	n	n	n
O=C(Nc1ccc2c(c1)OCCO2)c1cnc2n(c1=O)CCS2	n	n	n	n	n	n
Cc1nc([N+](=O)[O-])c(Sc2nc3ccccc3[nH]2)n1Cc1ccccc1	n	n	n	n	n	n
Cc1ccc(-c2nn(-c3cc(Cl)ccc3[N+](=O)[O-])c(=O)c3ccccc23)cc1	n	n	n	n	n	24146
CCOC(=O)NNC(=O)C1CCC(C)CC1 (stereo not given)	n	n	n	n	n	n
CCN1CCN(CCNC(=O)CCCCCn2c(=O)[nH]c3cc(C(=O)OC)ccc3c2=O)CC1	n	n	n	n	n	23054
COc1ccc(NC(=S)Nc2cccc3cnccc23)cc1	n	70	n	n	n	n
SMILES	BH1578 lux ind	MazF activator	BoNT-A LC inh2	Anthrax LF prot	BoNT F protease	Bead autofluor
CC(NC(=O)c1ccco1)C(=O)OCc1cccc(Cl)c1 (stereo not given)	n	n	n	n	n	25194
Cn1cc(/C=C/C(=O)c2ccccc2)c2ccccc21	n	n	n	n	n	n
Cc1nc2ccccc2c(=O)n1-c1ccc([N+](=O)[O-])cc1	n	n	n	n	n	n
Oc1c(Cl)cc(Cl)cc1CNc1ccc(Br)cn1	n	n	n	n	n	n
Cc1cc(=O)n2c(nc3ccccc32)[nH]1	n	n	n	n	n	24029
CC(C)c1ccc(OCCCCN2CCCCC2)cc1	n	n	n	n	n	n
Cc1cn([C@H]2C[C@H](N=[N+]=[N-])[C@@H](CO)O2)c(=O)[nH]c1=O	35	n	n	n	n	n
O=C(O)CC1S/C(=N/N=C/c2ccc(-c3ccccc3[N+](=O)[O-])o2)NC1=O (stereo not given)	n	n	n	n	n	23815
CCCCC1CCC(C(=O)NCc2ccc3c(c2)OCO3)CC1 (stereo not given)	n	n	n	n	n	23610
CC(C)(C)C#CCn1c(/C=[N+](\[O-])C2CCCCC2)nc2ccccc21	n	n	n	n	n	n
CCn1c(SC/C=C/c2ccccc2)nnc1-c1cccs1	n	n	n	n	n	20863
Cc1ccccc1NC(=O)CN(C)S(=O)(=O)c1ccc(-c2ccc(=O)[nH]n2)s1	n	n	n	n	n	n
C=CCn1c(O)c(C(CC)=NC2CC2)c(=O)[nH]c1=O	n	n	n	n	n	16830
CN1N=C(N)c2cn(C3OC(COP(=O)(O)O)C(O)C3O)c3ncnc1c23 (stereo not given)	50.0	n	n	n	n	n
O=C(CN1C(=O)NC2(CCCC2)C1=O)N1CCN(C(=O)c2ccco2)CC1	n	n	n	n	n	19470
O=C(COC(=O)CCN1C(=O)/C(=C\C=C\c2ccccc2)SC1=S)Nc1cc(F)ccc1F	n	n	42	n	n	n
O=C(Nc1cccnc1)c1c(F)cccc1F	n	n	u	n	n	16636
CC1Oc2ccccc2N(CC(=O)N(Cc2ccccc2)Cc2ccccn2)C1=O (stereo not given)	n	n	n	n	n	23187
O=C1NCCCCC1NS(=O)(=O)c1ccc(Cl)cc1 (stereo not given)	n	n	n	n	n	n
CCn1cc(C(=O)N(C)c2ccccc2F)c2cc(OC)c(OC)cc2c1=O	n	n	n	n	n	n
COc1ccccc1N(CCC#N)C(=O)COC(=O)CCC(=O)c1ccc(F)cc1	n	n	x	x	x	x
COc1cccc(C(=O)Nc2ccc(S(=O)(=O)NCc3ccco3)cc2)c1	n	n	n	n	n	24328
O=C1C2C3c4ccccc4C(c4ccccc43)C2C(=O)N1/N=C/c1cccc(O)c1 (stereo not given)	n	n	n	n	n	17348
Nc1nonc1C(=O)NCCNCc1c(OCc2ccccc2F)ccc2ccccc12	n	59	n	n	n	n
CN(C)c1nnnn1-c1ccccc1Oc1ncc(C(F)(F)F)cc1Cl	n	n	n	n	n	n
CCN1C(=O)[C@@H]2[C@@H](c3ccc(-c4cc(C(C)=O)cs4)cc3)N3CCC[C@@]3(C(=O)OC)[C@@H]2C1=O	n	n	n	n	n	n
O=C(CN1C(=O)C(=O)N(C2CCCC2)C1=O)Nc1ccc(N2CCOCC2)cc1	n	n	n	n	n	n
Cc1cc(NC(=O)CSc2nc3ccccc3cc2C#N)no1	n	54.9	n	n	n	n
N/C(=N\OC(=O)C12CC3CC(CC(C3)C1)C2)c1cccnc1	n	n	n	n	n	n
CCN1CCN(C(=O)CCCCCn2c(=O)[nH]c3cc(C(=O)OC)ccc3c2=O)CC1	n	n	n	n	n	n

Compound activity: PubChem, several laboratories
